Drawing on PubChem BioAssay (Tox21), this text covers Potency for 25 compounds.

Several values for one entry are separate records, joined by “and”; a condition that tells them apart may be missing. Identical values can stand only once. Inconclusive results are not listed. Activity calls are given as the source filed them. The call rests on the fitted dose curve; in most records, active means well fitted cell-killing curve with a large enough effect in the repeat runs; inconclusive means weak or mixed curves, or effect the other way; inactive means flat fitted curve, though single readings scatter.

Assay [1] in a line: cAMP Responsive Elements (CRE) small molecule antagonists, cell-based qHTS assay: qHTS cell viability counter screen (AID 2060913). Further: nearly all actives have a fitted effect of over 40% in size. In short, it runs like this:
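Steps: cells plated and held 18 hrs at 37 C/5% CO2; compounds and NKH477 (0.25 uM final) added; 3 hrs incubation; reporter substrate read; CellTiter-Glo added to measure cytotoxicity by luminescence.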
For orientation: In qHTS, concentration-response curves come from the screen itself.

Assay [2] can be described thus: cAMP Responsive Elements (CRE) small molecule agonists, cell-based qHTS assay: qHTS cell viability counter screen (AID 2060914). Further: nearly all actives have a fitted effect of over 50% in size. In short, it runs like this:
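Luminescence read-out (CellTiter-Glo, 30 min RT) of ATP-based viability in CRE-bla HEK 293T cells, run in the same wells as the β-lactamase reporter assay after 3 h compound treatment at 37 °C.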
Potency means the concentration at half of the fitted maximal effect.

Consider `CC(C)(C)CC(C)(C)c1ccc(OCCOCC[N+](C)(C)Cc2ccccc2)cc1`, for which the Potency in assay [1] is 27.3 µM (active) and 29.8 µM (active); in assay [2], 54.4 µM (active) and 29.8 µM (active).

With `CC(C)(C)NCC(O)COc1ccc(NC(=O)NC2CCCCC2)cc1` (stereo not given), the Potency result in assay [1] and in assay [2] was “inactive” each time.

Turning to `COC(=O)/C=C/c1ccccc1`, the Potency result in assay [1] and in assay [2] was “inactive” throughout.

With `C=C(C)C(=O)OCCN(C)C`, the Potency entry in assay [1] and in assay [2] was “inactive” in each case.

With `C=Cc1ccccn1`, the Potency result in assay [1] and in assay [2] was “inactive” each time.

Turning to `OCCOCCOCCOCCOCCO`, the Potency entry in assay [1] and in assay [2] was “inactive” throughout.

As to `O=C(O)CNc1ccccc1`, the Potency entry in assay [1] and in assay [2] was “inactive” throughout.

Take `Cc1ccc(CCn2c3c(c4cc(Cl)ccc42)CN(C)CC3)cn1`: the Potency entry in assay [1] and in assay [2] was “inactive” throughout.

In the case of `OC(CCN1CCCCC1)(c1ccccc1)c1ccccc1`, the Potency result in assay [1] and in assay [2] was “inactive” in each case.

Take `CCCCC1=NC2(CCCC2)C(=O)N1Cc1ccc(-c2ccccc2-c2nn[nH]n2)cc1`: the Potency result in assay [1] and in assay [2] was “inactive” each time.

As to `CN1C(=O)N(C)C(O)C1O` (stereo not given), the Potency entry in assay [1] and in assay [2] was “inactive” in each case.

Consider `CCCCCCCCCCCCCCCCOP(=O)([O-])OCC[N+](C)(C)C`, for which the Potency entry in assay [1] and in assay [2] was “inactive” throughout.

As to `Cc1ccccc1OCC1CO1` (stereo not given), the Potency entry in assay [1] and in assay [2] was “inactive” each time.

For the compound `O=c1cc[nH]c(=O)[nH]1`, the Potency result in assay [1] and in assay [2] was “inactive” throughout.

Regarding `Cc1c(C)c2c(c(C)c1O)CCC(C)(COc1ccc(CC3SC(=O)NC3=O)cc1)O2` (stereo not given), the Potency result in assay [1] and in assay [2] was “inactive” throughout.

As to `CCCCCCCCCC[N+](C)(C)[O-]`, the Potency result in assay [1] and in assay [2] was “inactive” in each case.

With `CCCCCC[C@@H](O)C/C=C\CCCCCCCC(=O)O`, the Potency result in assay [1] and in assay [2] was “inactive” throughout.

With `COc1ccc(CN(CCN(C)C)c2ccccn2)cc1`, the Potency result in assay [1] and in assay [2] was “inactive” each time.

`Cc1c(N=C=O)cccc1N=C=O`: the Potency result in assay [1] and in assay [2] was “inactive” in each case.

In the case of `COc1cccc([C@H](O)C2CCN(CCc3ccc(F)cc3)CC2)c1OC`, the Potency entry in assay [1] and in assay [2] was “inactive” in each case.

`CC(C)=CCC/C(C)=C/CC/C(C)=C/CCC(=O)OC/C=C(\C)CCC=C(C)C`: the Potency entry in assay [1] and in assay [2] was “inactive” each time.

Consider `Cc1cc(C)c(N)c(Cl)c1`, for which the Potency result in assay [1] and in assay [2] was “inactive” each time.

Consider `CC(O)(P(=O)(O)O)P(=O)(O)O`, for which the Potency entry in assay [1] and in assay [2] was “inactive” throughout.

Take `C=CCn1c(=O)n(CC=C)c(=O)n(CC=C)c1=O`: the Potency entry in assay [1] and in assay [2] was “inactive” in each case.

For `CC(CO)c1ccccc1` (stereo not given), the Potency entry in assay [1] and in assay [2] was “inactive” in each case.
